Laboratory results as given in PubChem BioAssay.
Active and inactive are the calls of the source. Unless noted, the rule behind the calls is not given here.

Legend:
[1] = system: Wnt5a (protein binding on small-molecule microarray); test: Wnt5a binders on small-molecule microarray, primary screen, biophysical, 635/667 nm fluorescence (AID 1142); conditions: 635 nm fluorescence, higher = more signal;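 note: fluorescence read at 667 nm with signal to noise per printed feature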
[2] = cell viability in Huh7 cells, primary screen, cytotoxicity control for HCV replication inhibitor project, CellTiter-Glo luminescence, basal, 48 h (AID 1143); conditions: Huh7 HCV replicon, higher = more signal, called active from +8 up or from −8 down;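 note: Huh7 hepatoma cells carrying a hepatitis C replication reporter with no stimulus; test concentration not given here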
[3] = P. aeruginosa biofilm formation inhibitors, primary screen, PAO1 strain, BacTiter-Glo luminescence, LB-PBS (AID 1144); conditions: 12 h, higher = more signal
[4] = CREB reporter modulators without forskolin, primary screen, cell-based, PC12, CRE-LacZ reporter, unstimulated (AID 1145); conditions: no forskolin, luminescence, 4.5 h, higher = more signal, called active from +8 up or from −8 down
[5] = CREB reporter modulators under forskolin, primary screen, cell-based, PC12, CRE-LacZ reporter, forskolin-stimulated (AID 1146); conditions: luminescence, 4.5 h, higher = more signal, called active from +8 up or from −8 down;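 note: PC12 cells with 6xCRE LacZ reporter stimulated by forskolin 10 µM; beta-galactosidase reporter signal reflecting CREB driven transcription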
[6] = biological target: Streptavidin (Streptomyces avidinii) (UniProt P22629); test: streptavidin binders on small-molecule microarray, primary screen, artefact control for SMM compound annotation, biophysical, 635/667 nm fluorescence (AID 1147); conditions: streptavidin binding, higher = more signal;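 note: signal reflects streptavidin binding to arrayed compounds as a control protein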
Streptavidin (Streptomyces avidinii), sequence (P22629 whole entry, looked up): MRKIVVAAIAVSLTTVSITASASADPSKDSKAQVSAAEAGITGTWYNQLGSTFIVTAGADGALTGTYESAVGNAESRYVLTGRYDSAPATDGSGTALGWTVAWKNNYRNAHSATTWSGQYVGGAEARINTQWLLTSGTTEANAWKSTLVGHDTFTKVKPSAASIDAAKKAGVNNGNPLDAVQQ

[7] = small-molecule binders of probe aInhba, primary screen, biochemical, small-molecule microarray, 635/667 nm fluorescence (AID 1148); conditions: higher = more signal;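 note: score merges 667nm spot fluorescence with signal-to-noise for antibody binding to printed compounds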
Torsin-1A (Homo sapiens) [8] = biological target: Torsin-1A (Homo sapiens) (UniProt O14656); test: torsin A binders from cell lysate, primary screen, small-molecule microarray, wild-type, 635/667 nm (AID 1149); conditions: COS7 hTOR1A-WT lysate, 635 nm fluorescence, higher = more signal
Torsin-1A (Homo sapiens), sequence (O14656 whole entry, looked up): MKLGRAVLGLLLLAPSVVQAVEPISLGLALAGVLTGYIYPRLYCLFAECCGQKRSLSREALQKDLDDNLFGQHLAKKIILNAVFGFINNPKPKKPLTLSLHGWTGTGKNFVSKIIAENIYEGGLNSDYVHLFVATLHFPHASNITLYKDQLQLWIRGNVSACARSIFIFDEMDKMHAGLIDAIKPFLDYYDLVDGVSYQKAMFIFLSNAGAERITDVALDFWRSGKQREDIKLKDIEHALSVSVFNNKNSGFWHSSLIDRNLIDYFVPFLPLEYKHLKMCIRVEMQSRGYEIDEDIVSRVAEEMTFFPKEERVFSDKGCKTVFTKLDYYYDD

Torsin-1A (Homo sapiens) [9] = biological target: Torsin-1A (Homo sapiens) (UniProt O14656); test: small-molecule binders of mutant TOR1A in lysate, primary screen, cell lysate, small-molecule microarray, COS7 lysate, 635/667 nm fluorescence (AID 1150); conditions: COS7 hTOR1A mutant lysate, 635 nm fluorescence, higher = more signal;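 note: score pools 667 nm emission and signal to noise measuring lysate protein binding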
[10] = system: Sonic hedgehog protein (Shh); test: small-molecule binders of Shh protein, primary screen, biochemical, small-molecule microarray, 635/667 nm fluorescence (AID 1151); conditions: small-molecule microarray binding, 635 nm fluorescence; higher = more signal;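 note: Shh protein binding to compounds spotted on small-molecule microarray slides; score combines spot fluorescence intensity with signal-to-noise across triplicate slides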
[11] = E. coli DRC41 culture turbidity changes, primary screen, E. coli filamentation inducer project, strain DRC41, OD650, 48 h (AID 1152);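 note: E. coli MC1000 strain DRC41 lacking acrAB efflux pump and sulA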; conditions: E. coli DRC41 (acrAB sulA), higher = more signal, called active from +8 up or from −8 down
[12] = small-molecule binders of probe aLefty1, primary screen, biochemical, small-molecule microarray, 635/667 nm fluorescence (AID 1153); conditions: higher = more signal;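 note: score merges spot fluorescence with signal-to-noise ratio from the scanned slide images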
[13] = PSAC antagonists in infected red cells, primary screen, cell-based, P. falciparum Indochina, OD700, 1 h (AID 1154); conditions: P. falciparum Indochina infected RBC osmotic lysis, higher = more signal, called active from +8 up or from −8 down
[14] = PSAC antagonists in infected red cells, primary screen, cell-based, P. falciparum Indochina, OD700, 2 h (AID 1155);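 note: lysis reports solute entry through the parasite surface anion channel PSAC; channel blockers reduce lysis of infected cells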; conditions: P. falciparum Indochina infected erythrocytes, osmotic lysis OD700; higher = more signal, called active from +8 up or from −8 down
[15] = osmotic lysis modulators in infected erythrocytes, primary screen, PSAC antagonist project, cell-based, P. falciparum Indochina, OD700, 3 h (AID 1156); conditions: higher = more signal, called active from +8 up or from −8 down
[16] = PSAC antagonists in infected red cells, primary screen, cell-based, P. falciparum Indochina, OD700, 18 h (AID 1157); conditions: P. falciparum Indochina infected erythrocytes, osmotic lysis OD700, 18 h; higher = more signal, called active from +8 up or from −8 down
[17] = modulators of S6 phosphorylation in cells, primary screen, cell-based, A549, cytoblot, luminescence, serum-stimulated (AID 1158); conditions: A549 phospho-S6 cytoblot, 5 h, higher = more signal;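 note: serum-stimulated A549 lung adenocarcinoma cells; signal is phosphorylated S6 detected by cytoblot immunostaining with HRP secondary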
[18] = biological target: NADPH oxidase 2 (Homo sapiens) (UniProt P04839); test: NOX2-dependent H2O2 signal modulators, primary screen, NOX inhibitor project, cell-based, HEK293-NOX2, PMA-stimulated, Amplex Red fluorescence (AID 1159); conditions: 45 min, higher = more signal, called active from +8 up or from −8 down; note: test concentration not given here
NADPH oxidase 2 (Homo sapiens), sequence (P04839 whole entry, looked up): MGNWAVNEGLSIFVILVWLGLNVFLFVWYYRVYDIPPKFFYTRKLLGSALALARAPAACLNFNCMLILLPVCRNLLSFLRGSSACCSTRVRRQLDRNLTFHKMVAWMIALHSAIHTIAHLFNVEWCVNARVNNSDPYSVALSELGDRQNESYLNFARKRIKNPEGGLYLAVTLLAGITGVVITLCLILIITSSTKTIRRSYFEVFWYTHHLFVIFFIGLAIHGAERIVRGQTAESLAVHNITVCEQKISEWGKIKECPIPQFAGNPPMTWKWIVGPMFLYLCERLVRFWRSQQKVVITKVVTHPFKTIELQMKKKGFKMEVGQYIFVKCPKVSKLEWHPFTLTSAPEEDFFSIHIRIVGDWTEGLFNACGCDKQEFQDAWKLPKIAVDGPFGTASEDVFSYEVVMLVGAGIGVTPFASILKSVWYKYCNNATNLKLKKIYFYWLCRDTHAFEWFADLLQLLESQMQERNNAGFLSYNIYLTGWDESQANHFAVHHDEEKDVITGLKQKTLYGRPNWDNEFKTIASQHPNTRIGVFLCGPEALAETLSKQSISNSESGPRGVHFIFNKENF

[19] = biological target: NADPH oxidase 4 (Homo sapiens) (UniProt Q9NPH5); test: NOX4-dependent H2O2 signal modulators, primary screen, NOX inhibitor project, cell-based, HEK293-NOX4, tetracycline-induced, Amplex Red fluorescence (AID 1160); conditions: 45 min, higher = more signal, called active from +8 up or from −8 down
NADPH oxidase 4 (Homo sapiens), sequence (Q9NPH5 whole entry, looked up): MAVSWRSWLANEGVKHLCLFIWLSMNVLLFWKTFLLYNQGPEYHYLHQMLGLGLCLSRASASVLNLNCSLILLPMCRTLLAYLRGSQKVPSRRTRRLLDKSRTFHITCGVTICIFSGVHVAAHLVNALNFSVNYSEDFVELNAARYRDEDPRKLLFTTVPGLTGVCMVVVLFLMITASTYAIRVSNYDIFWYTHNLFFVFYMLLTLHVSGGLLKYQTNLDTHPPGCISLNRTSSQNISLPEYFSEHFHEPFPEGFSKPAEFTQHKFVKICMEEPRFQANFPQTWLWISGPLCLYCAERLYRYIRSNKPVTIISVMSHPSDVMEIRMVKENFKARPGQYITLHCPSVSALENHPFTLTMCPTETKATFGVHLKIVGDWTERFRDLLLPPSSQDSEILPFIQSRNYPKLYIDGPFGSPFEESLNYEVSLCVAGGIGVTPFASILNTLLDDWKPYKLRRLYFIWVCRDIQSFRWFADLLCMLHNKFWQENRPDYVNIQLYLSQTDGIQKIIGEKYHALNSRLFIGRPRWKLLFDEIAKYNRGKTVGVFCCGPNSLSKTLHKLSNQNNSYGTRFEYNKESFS

[20] = biological target: NADPH oxidase 5 (Homo sapiens) (UniProt Q96PH1); test: NOX5-dependent H2O2 signal modulators, primary screen, NOX inhibitor project, cell-based, HEK293-NOX5, Amplex Red fluorescence (AID 1161); conditions: HEK293-NOX5, ionomycin, 45 min, higher = more signal
NADPH oxidase 5 (Homo sapiens), sequence (Q96PH1 whole entry, looked up): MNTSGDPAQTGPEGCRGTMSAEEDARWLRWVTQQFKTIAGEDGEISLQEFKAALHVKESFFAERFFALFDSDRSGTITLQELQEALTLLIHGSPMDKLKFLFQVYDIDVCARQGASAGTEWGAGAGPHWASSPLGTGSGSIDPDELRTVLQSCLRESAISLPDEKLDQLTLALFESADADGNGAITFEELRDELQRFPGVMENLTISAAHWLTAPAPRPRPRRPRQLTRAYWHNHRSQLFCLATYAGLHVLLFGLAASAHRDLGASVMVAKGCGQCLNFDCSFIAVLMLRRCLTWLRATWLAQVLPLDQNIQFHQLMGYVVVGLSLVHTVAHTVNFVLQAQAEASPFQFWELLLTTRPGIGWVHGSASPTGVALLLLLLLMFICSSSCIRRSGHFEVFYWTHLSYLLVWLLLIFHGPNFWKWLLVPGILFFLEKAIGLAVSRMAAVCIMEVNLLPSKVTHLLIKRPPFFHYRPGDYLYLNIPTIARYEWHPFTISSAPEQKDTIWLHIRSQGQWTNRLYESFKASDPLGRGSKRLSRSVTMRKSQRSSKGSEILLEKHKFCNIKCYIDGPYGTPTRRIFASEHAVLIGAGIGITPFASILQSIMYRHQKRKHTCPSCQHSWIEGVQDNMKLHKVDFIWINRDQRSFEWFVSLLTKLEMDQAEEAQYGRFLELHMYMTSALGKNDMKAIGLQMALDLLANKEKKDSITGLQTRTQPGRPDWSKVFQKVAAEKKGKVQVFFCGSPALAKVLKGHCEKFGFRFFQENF

Compound | composite z-score [1] | z-score [2] | z-score [3] | z-score [4] | z-score [5] | composite z-score [6] | composite z-score [7] | composite z-score (Torsin-1A (Homo sapiens) [8]) | composite z-score (Torsin-1A (Homo sapiens) [9]) | composite z-score [10] | z-score [11] | composite z-score [12] | z-score [13] | z-score [14] | z-score [15] | z-score [16] | z-score [17] | z-score [18] | z-score [19] | z-score [20]
O=C(NCc1ccc(F)cc1)[C@H]1C[C@H]2C(=O)N[C@@H](Cc3ccccc3)C(=O)N2[C@H]1c1ccc(O)cc1 | -0.0011 | -0.411 (inactive) | 0.506 (inactive) | -0.801 (inactive) | -0.887 (inactive) | -0.507 | -0.206 | 1.08 | 1.37 | 1.1 | 0.132 (inactive) | -0.0601 | 2.64 (inactive) | 0.591 (inactive) | -1.55 (inactive) | 0.498 (inactive) | -0.0688 | 0.171 (inactive) | 0.301 (inactive) | 0.965
CN1C(=O)C2C=CC(C(O)c3ccccc3)N(Nc3ccccc3)C2C1=O (stereo not given) | -0.244 | 0.658 (inactive) | -0.231 (inactive) | 0.626 (inactive) | -0.206 (inactive) | -0.0782 | -0.0195 | -1.5 | 0.254 | -1.58 | -1.78 (inactive) | 0.242 | 0.0961 (inactive) | 1.31 (inactive) | 0.595 (inactive) | 0.974 (inactive) | -1.1 | -1.67 (inactive) | -3.82 (inactive) | -3.23
CCCCC(=C=CC[C@@H](O)c1ccccc1OCCO)CCO | -0.235 | -0.717 (inactive) | -0.0652 (inactive) | 17.8 (active) | 0.905 (inactive) | -0.488 | 0.0173 | -0.873 | 0.286 | 0.134 | 0.086 (inactive) | 0.0752 | 9.77 (active) | 0.899 (inactive) | 0.631 (inactive) | 0.576 (inactive) | 0.289 | -0.0172 (inactive) | -0.742 (inactive) | -1.71
[N-]=[N+]=Nc1ccccc1C[C@]1(C(=O)NCC(O)CO)N=C(c2ccc(OCCCO)cc2)O[C@H]1c1ccccc1N=[N+]=[N-] (stereo not given in full) | 0.246 | -3.86 (inactive) | -0.0958 (inactive) | 1.05 (inactive) | -1.49 (inactive) | 0.0136 | 0.192 | -0.0376 | 0.585 | -0.524 | 0.394 (inactive) | -0.0295 | 29.2 (active) | 29 (active) | 0.581 (inactive) | 2.68 (inactive) | 0.0471 | -2.76 (inactive) | -0.295 (inactive) | -1.67
COc1ccc(C(O)C2C=CC3C(=O)NC(=O)C3N2Nc2ccccn2)c2ccccc12 (stereo not given) | 0.0373 | 1.04 (inactive) | -0.507 (inactive) | -0.133 (inactive) | 0.214 (inactive) | -0.0105 | -0.0791 | 0.239 | -0.274 | 0.448 | -1.07 (inactive) | -0.0625 | 0.496 (inactive) | 0.437 (inactive) | -0.139 (inactive) | 0.977 (inactive) | -0.841 | -0.387 (inactive) | -3.5 (inactive) | -2.08
CCN(CC)c1ccc(N2CC=CC34O[C@@H]5/C=C\CCCOC(=O)C5[C@H]3C(=O)N(CCO)[C@@H]4C2=O)cc1 (stereo not given in full) | -0.6 | -0.117 (inactive) | 0.0243 (inactive) | 0.601 (inactive) | -0.462 (inactive) | -0.79 | -0.219 | -1.53 | -0.705 | 0.0512 | -0.0626 (inactive) | 0.0999 | 0.897 (inactive) | 0.175 (inactive) | 0.227 (inactive) | 0.041 (inactive) | -0.155 | -0.401 (inactive) | -0.72 (inactive) | 0.733
O=C(O)[C@@]1(CCS(=O)(=O)c2ccccc2)COC(c2ccc(OCCCO)cc2)=N1 | -0.142 | 0.122 (inactive) | 1.98 (inactive) | -0.389 (inactive) | -0.298 (inactive) | -0.439 | -0.108 | -0.792 | 0.333 | -1.03 | -0.513 (inactive) | -0.0601 | 1.58 (inactive) | -0.783 (inactive) | -0.821 (inactive) | -0.392 (inactive) | -0.312 | -0.0194 (inactive) | 0.85 (inactive) | 0.779
O=C1NC(=O)C2C1C=CC(C(O)c1cccc3ccccc13)N2Nc1ccccn1 (stereo not given) | 0.0051 | 0.697 (inactive) | -0.484 (inactive) | -0.522 (inactive) | -0.285 (inactive) | 0.278 | 0.185 | 0.16 | 0.231 | -0.516 | -0.0275 (inactive) | 0.137 | 1.06 (inactive) | 0.344 (inactive) | 0.274 (inactive) | 0.899 (inactive) | -0.562 | -1.2 (inactive) | -2.83 (inactive) | -2.36
CN(C)C(=O)[C@@]1(Cc2ccccc2CN=[N+]=[N-])N=C(c2ccc(OCCCO)cc2)O[C@H]1c1ccccc1 | 0.522 | -2.54 (inactive) | 0.378 (inactive) | 0.629 (inactive) | -0.524 (inactive) | -0.154 | 0.7 | 0.209 | 0.681 | -0.221 | 0.381 (inactive) | 1.18 | 20.9 (active) | 5.46 (inactive) | 1.59 (inactive) | 1.45 (inactive) | -0.0813 | -2.45 (inactive) | -0.0483 (inactive) | 0.524
